{
  "source": "PubChem BioAssay AID463173",
  "about": "(ICCB-Longwood Screening Facility, Harvard Medical School, 2010)",
  "note": "Out of some 52,000 compounds screened, about 1,700 (3.3%) were called active. Only a selection was taken, and actives are over-represented in it overall. Values without a mark were called inactive. Rule as the data show it: active = survival mostly below about 52% (no sharp cut-off); inactive = mostly above about 56%.",
  "data": [
    {"test_system": "Wild type", "test": "S. aureus survival, RN4220 and DeltatarO strains – OD600, teichoic acid synthesis inhibitors, primary screen (AID 463173)", "settings": "S. aureus RN4220 wild type/DeltatarO growth, OD600, 18 h, hits give low values, screened at 18.75 µg/mL (by protocol)", "values": [
      {"smiles": "CCc1ccc2nc(N3CCCC3)c(C#N)cc2c1", "survival": "108%"},
      {"smiles": "Cc1cc(C(=O)Nc2cccc(C)c2C)c2c(C)nn(-c3cccc(F)c3)c2n1", "survival": "73%"},
      {"smiles": "Cc1ccc2c(c1)-c1ncc(C(=O)c3ccccc3O)cc1CO2", "survival": "-7% (active)"},
      {"smiles": "COc1ccc(CCNC(=O)CN2C(=O)COc3ccc(C)cc32)cc1OC", "survival": "71%"},
      {"smiles": "COc1ccc(OC)c(NC(=O)Cc2c(C(=O)O)n(C)c3ccc(C)cc23)c1", "survival": "88%"},
      {"smiles": "Cc1ccc(OCC(=O)Nc2nnc(S(=O)(=O)N3CCc4ccccc43)s2)cc1", "survival": "24%"},
      {"smiles": "Clc1cccc(CSc2nnc(C3CCNCC3)o2)c1", "survival": "109%"},
      {"smiles": "Cc1ccc(OCCCCn2cnc3ccccc32)cc1", "survival": "29% (active)"},
      {"smiles": "COc1cccc(CCNC(=O)c2cnc3sc(N4CCCCCC4)nn3c2=O)c1", "survival": "80%"},
      {"smiles": "COc1ccc(NC(=O)COc2ccc(S(=O)(=O)NC3CCCCC3)cc2)cc1OC", "survival": "74%"},
      {"smiles": "CN1C(N)=NC(=O)C1(CO)CO", "survival": "104%"},
      {"smiles": "COC(=O)c1sccc1S(=O)(=O)N(CC(=O)NCc1ccccc1)c1ccc(C)c(C)c1", "survival": "14% (active)"},
      {"smiles": "CCCCn1c(CCCN2C(=O)c3ccccc3C2=O)nc2ccccc2c1=O", "survival": "104%"},
      {"smiles": "Cc1cccc(NC(=O)CC2C(=O)OCCN2Cc2ccccc2)c1", "note": "(configuration not stated)", "survival": "137%"},
      {"smiles": "COC(=O)c1ccc(Nc2ncnc3c2cnn3C)cc1", "survival": "81%"},
      {"smiles": "Cc1ccc(Cl)cc1N1CCN(S(=O)(=O)c2ccc3c(c2)CC(=O)N3C)CC1", "survival": "113%"},
      {"smiles": "COc1ccc(-c2nn3c(-c4ccc(C)cc4)nnc3c3ccccc23)cc1", "survival": "70%"},
      {"smiles": "COc1ccc(CCNc2nccn(-c3ccc(C)c(C)c3)c2=O)cc1OC", "survival": "83%"},
      {"smiles": "Cc1cccc(OCCCCn2c(C3CC(=O)N(c4ccc(C)cc4C)C3)nc3ccccc32)c1", "note": "(configuration not stated)", "survival": "18%"},
      {"smiles": "CCOc1ccc(-c2cc(CCCC(=O)NCCc3cc(OC)c(OC)c(OC)c3)no2)cc1", "survival": "59%"},
      {"smiles": "Cc1ccc(C(=O)N2CCC(C)CC2)cc1NC(=O)c1nsc2ccccc12", "survival": "80%"},
      {"smiles": "COc1ccc(-c2nc(CSCC(=O)NCc3ccccc3Cl)c(C)o2)cc1OC", "survival": "70%"},
      {"smiles": "Cc1ccc(-c2csc(=Nc3ccccc3)n2CCCO)cc1", "survival": "-7% (active)"},
      {"smiles": "Cc1ccc2nc(Cl)c3cc(C(=O)NC4CCC(C)CC4)sc3c2c1", "note": "(configuration not stated)", "survival": "72%"},
      {"smiles": "COc1cccc(OCc2nc3ccccc3n2CCOc2cccc(C)c2)c1", "survival": "73%"},
      {"smiles": "CCOC(=O)C1CCN(c2cc(C)c(C#N)c3nc4ccccc4n23)CC1", "survival": "99%"},
      {"smiles": "COc1ccc(-c2noc(CCC(=O)N(C)c3cc(Cl)ccc3OC)n2)cc1", "survival": "20%"},
      {"smiles": "Cc1ccc(N2CCN(c3nc4ccc(C)cc4n4nnnc34)CC2)c(C)c1", "survival": "76%"},
      {"smiles": "Cc1ccc(Cn2c(C(=O)O)c(CNC3CCCCCC3)c3ccc(C)cc32)cc1", "survival": "74%"},
      {"smiles": "Cc1ccc(CN2COc3c(Cl)cc4c(-c5ccccc5)cc(=O)oc4c3C2)cc1", "survival": "87%"},
      {"smiles": "CCOc1ccc(CNC(=O)c2cnc3sc(N(CC)CC)nn3c2=O)cc1", "survival": "75%"},
      {"smiles": "Cc1csc2nc(COC(=O)c3ccccc3NC(=O)c3ccc(C(C)(C)C)cc3)cc(=O)n12", "survival": "55%"},
      {"smiles": "Cc1ccc(C2=CC(c3ccc(Cl)cc3)n3nc(-c4ccc(C)cc4)nc3N2)cc1", "note": "(configuration not stated)", "survival": "1% (active)"},
      {"smiles": "CCOc1cc(C2c3c(-c4ccccc4O)n[nH]c3C(=O)N2Cc2cccnc2)ccc1O", "note": "(configuration not stated)", "survival": "89%"},
      {"smiles": "Cc1ccc(S(=O)(=O)NCCc2nnc3ccc(SCC(=O)Nc4c(C)cc(C)cc4C)nn23)cc1", "survival": "86%"},
      {"smiles": "COc1ccc(CNC(=O)Cn2ncc3c(=O)oc4ccc(C)cc4c32)c(OC)c1", "survival": "113%"},
      {"smiles": "COc1ccc(OCc2nc3ccccc3n2C(C)c2ccccc2)cc1", "note": "(configuration not stated)", "survival": "-2% (active)"},
      {"smiles": "O=C(CSc1nc2c([nH]c3ccccc32)c(=O)n1-c1ccccc1)N1CCc2ccccc21", "survival": "73%"},
      {"smiles": "COc1ccc(C(CC(=O)Nc2cccc(C)c2C)N2Cc3ccccc3C2=O)cc1", "note": "(configuration not stated)", "survival": "68%"},
      {"smiles": "O=C(NC1CCCC1)c1c[nH]c2ccc(S(=O)(=O)Nc3cccc(C(F)(F)F)c3)cc2c1=O", "survival": "11% (active)"},
      {"smiles": "O=C(NCC1(c2ccccc2)CCCC1)C(=O)Nc1cccc(Br)c1", "survival": "96%"},
      {"smiles": "COc1cc2c(cc1NC(=O)COc1cc(C)cc(C)c1)oc1ccccc12", "survival": "75%"},
      {"smiles": "Fc1ccc(C(NCCc2ccc(Cl)cc2)c2nnc(-c3ccccc3Cl)o2)cc1", "note": "(configuration not stated)", "survival": "11% (active)"},
      {"smiles": "Cc1nn(C)c(C)c1S(=O)(=O)N(CC(=O)NCCc1ccccc1)c1ccc(C(C)C)cc1", "survival": "86%"},
      {"smiles": "Cc1ccc(N(C)S(=O)(=O)c2c(-c3ccccc3)csc2C(=O)O)cc1", "survival": "61%"},
      {"smiles": "CCN1CCN(CC2CCCCC2)CC1", "survival": "102%"},
      {"smiles": "CCCN1C(=O)c2[nH]nc(-c3ccccc3O)c2C1c1cccc(OCc2ccccc2)c1", "note": "(configuration not stated)", "survival": "42%"},
      {"smiles": "CCn1c(NCc2ccc(OC)c(OC)c2)nc2ccccc21", "survival": "127%"},
      {"smiles": "O=C(CC(c1cccs1)N1Cc2ccccc2C1=O)Nc1ccccc1F", "note": "(configuration not stated)", "survival": "73%"},
      {"smiles": "O=C(COCc1cc(-c2ccc(F)cc2)on1)Nc1cccc(Cl)c1Cl", "survival": "64%"},
      {"smiles": "Cc1cc(C)cc(NC(=O)CCS(=O)(=O)c2cccc3nsnc23)c1", "survival": "64%"},
      {"smiles": "CCc1ccccc1NC(=O)N1CCN(C(=O)c2nsc3ccccc23)CC1", "survival": "-1% (active)"},
      {"smiles": "CCOc1ccc(CN2CCN(C(=O)c3ccco3)CC2)cc1", "survival": "103%"},
      {"smiles": "CCOC(=O)c1c(NC(=O)c2ccc(C)c(C)c2)sc2c1CCCCC2", "survival": "0% (active)"},
      {"smiles": "COc1ccc(OC)c(CNC(=O)c2ccc(-c3nc(CSc4ccccc4)c(C)o3)cc2)c1", "survival": "129%"},
      {"smiles": "COc1ccc(Nc2nn(-c3ccc(OC(F)(F)F)cc3)nc2C(C)=O)cc1", "survival": "95%"},
      {"smiles": "CC(C)NC(=O)CSc1nc2ccccc2nc1N1CCCCC1", "survival": "-28% (active)"},
      {"smiles": "CCc1nnc(NC(=O)c2cc(=O)c3cc(C)c(C)cc3o2)s1", "survival": "74%"},
      {"smiles": "CC(=O)Nc1ccc(S(=O)(=O)N2CCC(Oc3ccc(-n4cnnn4)cc3)CC2)cc1", "survival": "118%"},
      {"smiles": "Cc1nn(CCC(=O)NCc2ccc(N(C)C)cc2)c(=O)c2nn(-c3ccccc3)c(C)c12", "survival": "87%"},
      {"smiles": "CCOC(=O)c1c(Nc2ccc(O)cc2)nnc(-c2ccccc2)c1-c1ccccc1", "survival": "96%"},
      {"smiles": "Cc1ccc(CNC(=O)C2CCN(c3ncnc4c3nc3n4CCCCC3)CC2)cc1", "survival": "85%"},
      {"smiles": "CCOCCCn1c(SCC(=O)Nc2ccccc2OC)nc2c(oc3ccccc32)c1=O", "survival": "81%"},
      {"smiles": "Cc1ccc2[nH]c(CSc3nnc(NC(=O)c4ccccc4C)s3)cc(=O)c2c1", "survival": "72%"},
      {"smiles": "CCCCn1cnc2cc(NCc3ccccc3Cl)ccc21", "survival": "-16% (active)"},
      {"smiles": "O=C(Nc1nnc(S(=O)(=O)N2CCCc3ccccc32)s1)c1ccc(Cl)cc1", "survival": "19%"},
      {"smiles": "CCCCNC(=O)c1nn(-c2ccc(C)cc2)c(=O)n(C)c1=O", "survival": "68%"},
      {"smiles": "CCOC(=O)c1cc(S(=O)(=O)Nc2ccc(OC(F)(F)F)cc2)[nH]n1", "survival": "87%"},
      {"smiles": "CCc1cccc(NC(=O)CSc2nc3ccccc3nc2N2CCCCC2)c1", "survival": "-13% (active)"},
      {"smiles": "Cc1cccc(C)c1OCCCn1c(CCNC(=O)C2CCCCC2)nc2ccccc21", "survival": "28% (active)"},
      {"smiles": "COC(=O)C1=NN(C(=O)c2cccc(OC)c2)C(C)(O)C1", "note": "(configuration not stated)", "survival": "123%"},
      {"smiles": "CCOc1cccc2sc(NC(=O)c3ccc(S(=O)(=O)N4CCCCC4)cc3)nc12", "survival": "75%"},
      {"smiles": "COc1ccc(CNC(=O)c2ccc(-c3nc(CSc4ccccc4)c(C)o3)cc2)c(OC)c1", "survival": "100%"},
      {"smiles": "Cn1ccc2cc(S(=O)(=O)N3CCN(C(=O)Nc4cccc(F)c4)CC3)ccc21", "survival": "74%"},
      {"smiles": "CCOc1ccccc1-c1nc(-c2ccc(-c3ccccc3)nc2OCC)no1", "survival": "-1% (active)"},
      {"smiles": "CCc1nc(SCC(=O)O)c(C#N)cc1C", "survival": "96%"},
      {"smiles": "CC1CCN(S(=O)(=O)c2cc(C(=O)Nc3ccc(Br)cc3F)n(C)c2)CC1", "survival": "77%"},
      {"smiles": "CCc1ccc(Nc2nnc(-c3cc4cc(OC)ccc4oc3=O)s2)cc1", "survival": "138%"},
      {"smiles": "Cn1cc(S(=O)(=O)c2cccc(Cl)c2)c(=O)c2cc(F)c(N3CCN(c4ccccc4)CC3)cc21", "survival": "1% (active)"},
      {"smiles": "CC(Sc1nc(=O)cc(N)n1CCc1ccccc1)C(=O)Nc1ccccc1C#N", "note": "(configuration not stated)", "survival": "75%"},
      {"smiles": "COc1ccc2ncc3c(-c4ccccc4)nn(-c4ccc(C)c(C)c4)c3c2c1", "survival": "0% (active)"},
      {"smiles": "CCc1ccccc1N(C)C(=O)C1CCCN(c2ncnc3c2nc2n3CCCCC2)C1", "note": "(configuration not stated)", "survival": "75%"},
      {"smiles": "CNC(=O)C(=O)NCC(c1ccc2c(c1)OCO2)N1CCOCC1", "note": "(configuration not stated)", "survival": "113%"},
      {"smiles": "Cc1cc(-n2c(C)nc3ccccc3c2=O)ccc1NC(=O)c1ccccc1[N+](=O)[O-]", "survival": "88%"},
      {"smiles": "CC1CCc2nc3ncn(Cc4cccc(F)c4)c(=O)c3cc2C1", "note": "(configuration not stated)", "survival": "66%"},
      {"smiles": "COc1ccc(CNC(=O)c2ccc3c(c2)N(C)C(=O)C2CCCCN32)cc1OC", "note": "(configuration not stated)", "survival": "59%"},
      {"smiles": "CCS(=O)(=O)c1oc(-c2ccc(F)cc2)nc1S(=O)(=O)c1ccccc1", "survival": "-1% (active)"},
      {"smiles": "Cc1cn(C)c(CC(=O)NCc2ccccc2)c1C(=O)O", "survival": "80%"},
      {"smiles": "CCOc1ccc(N(CC)C(=O)c2cc3c(s2)-c2ccccc2OC3)cc1", "survival": "88%"},
      {"smiles": "CC1Cc2ccccc2N1C(=O)c1cc2sccc2n1Cc1ccc(F)cc1", "note": "(configuration not stated)", "survival": "119%"},
      {"smiles": "COc1ccc(NC(=O)CSc2c3c(nc4ccc(Cl)cc24)CCCC3)cc1Cl", "survival": "75%"},
      {"smiles": "Cc1c(Cl)cccc1NC(=O)c1cc2nc(-c3ccc4c(c3)OCO4)cc(C(F)(F)F)n2n1", "survival": "76%"}
    ]}
  ]
}
